This is an account of results in PubChem BioAssay (NCATS).

Records with an inconclusive call do not appear. Active and inactive are the calls of the source. Unless noted, calls come from the whole dose curve; as a rule, active = well fitted curve in the direction sought with a large enough effect; inconclusive = small, poorly fitted or top-dose-only effect, or another doubt; inactive = no such curve, though single readings can be large; an effect the other way counts as inactive or inconclusive.

The nature of assay [1]: Validation screen for small molecules that induce genotoxicity in human embryonic kidney (HEK293T) cells expressing luciferase-tagged ELG1 (AID 493106). Note: 0% is about no effect. In short, it runs like this: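 In this validation screen, increased ELG1-luciferase signal flags compounds causing genetic stress. HEK293T reporter cells are treated 16 hr (37 °C, 5% CO2), developed with ONE-Glo for 30 min at room temperature, and imaged on a CCD-based reader.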

Assay [2] deals with ATPase family AAA domain-containing protein 5 (Homo sapiens) (UniProt Q96QE3). Kind of assay: Validation screen for small molecules that inhibit ELG1-dependent DNA repair in human embryonic kidney (HEK293T) cells expressing luciferase-tagged ELG1 (AID 493107).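 Note: cells co-treated with the DNA-damaging agent 5-fluorouridine alongside compound; series mostly up to about 46 µM; % is set by controls: 0 for no effect and ±100 for the full control effect; inhibitors lower the ELG1-luciferase luminescence signal; nearly all actives have a fitted effect of over 70% in size.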 In short, it runs like this: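 Compounds reducing 5-fluorouridine-driven ELG1-luciferase signal in HEK293T cells were scored; exposure lasted 16 hr at 37 °C with luminescence detected via ONE-Glo.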

In assay [3] the target is Thyrotropin-releasing hormone receptor (Homo sapiens) (UniProt P34981). In words: qHTS for Small Molecule Agonists and Allosteric Enhancers of Human TRH Receptor: Validation Screen for Agonists (AID 493127;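 active = calcium activation more than 3 SD above the typical response in the agonist read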;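 note: intracellular calcium rise by fluo-8 fluorescence before TRH EC20 addition; 0% is about no effect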). The note with it: TRH receptor agonist cell assay; at 2 µM; stronger effect = higher value. In short, it runs like this:
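Kinetic fluorescence assay of agonist-induced calcium release: overnight-plated TRHR cells, room-temperature fluo-8 loading, baseline then compound addition with per-second reads.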
A general note: In qHTS, concentration-response curves come from the screen itself.

Assay [4] is described as follows: qHTS for Inhibitors of Cell Surface uPA Generation: Validation Assay (AID 493164).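 Note: RAW 264.7 macrophage cells exposed to compound for 18 h; 0% is about no effect.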 In short, it runs like this:
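Compounds are titrated over seven points (2.45 nM–38.3 uM final) onto pre-plated RAW 264.7 cells and incubated for 18 h. Retained intracellular ATP, measured with ATP-Lite, indicates blocked lethal factor entry.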

Assay [5] concerns the target Galactokinase (Homo sapiens) (UniProt P51570). In words: qHTS Validation Assay for Inhibitors of Human Galactokinase (GALK) (AID 493189). Note: 0% is about no effect. A digest of the protocol: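 Luminescence from leftover ATP (Kinase-Glo Plus, 10 min) served as read-out after a 1 h room-temperature reaction of 5 nM GALK, 100 uM galactose and 35 uM ATP at pH8.0.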
Assay [6] in a line: Validation screen for small molecules that induce DNA re-replication in SW480 colon adenocarcinoma cells (AID 504364). Note: 0% is about no effect. In short, it runs like this:
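Hoechst-stained SW480 nuclei, imaged at 405 nm excitation after 48 hr compound exposure, were counted for elevated DNA content as the re-replication signal.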

The target of assay [7] is Peptidyl-prolyl cis-trans isomerase NIMA-interacting 1 (Homo sapiens) (UniProt Q13526). Kind of assay: qHTS Validation Assay to Find Inhibitors of Pin1 (AID 504536; active = well fitted inhibition curve with a large enough effect in the polarisation, with a control signal flat, not every such curve was filed as active; the % refers to the polarisation;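 note: 0% = full Pin1 enzyme wells and -100% = no-enzyme wells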). A digest of the protocol: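 Fluorescence polarization competition: compounds (titration) displace HiFluor-488-labeled Pin1-1b peptide from Pin1 (0.3 uM final) in pH 7.5 HEPES buffer with DTT, 10 min at room temperature; %Activity normalized to no-enzyme wells, curves fitted.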

The target in assay [8] is Phosphoglycerate kinase, glycosomal (Trypanosoma brucei brucei) (UniProt P07378). Kind of assay: qHTS Validation Assay to Find Inhibitors of Phosphoglycerate Kinase (AID 504547).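 Note: control wells lack PGK and mark full inhibition.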 In short, it runs like this: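 Compounds are pinned into the substrate/PGK mixture, and GAPDH (100nM final) is added to start the reaction by producing 1,3-BPG. After 60 minutes at room temperature, Kinase-Glo Plus is added and luminescence is measured 10 minutes later.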

The target in assay [9] is phosphoglycerate mutase (Leishmania major) (UniProt Q4Q090). Kind of assay: qHTS Validation Assay to Find Inhibitors of Phosphoglycerate Mutase (AID 504548). Note: series mostly up to about 58 µM; % is set by controls: 0 for no effect and ±100 for the full control effect. In short, it runs like this:
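Lm PGAM at 1.25 nM final with substrate in 100 mM TEA pH 7.6, 5 mM MgCl2, 0.01% Tween-20; 45 min at room temperature. Kinase-GloPlus added, 10 min, end-point luminescence read.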

Assay [10] in a line: Nrf2 qHTS screen for inhibitors: Validation (AID 493153; active = well fitted inhibition curve with a large enough effect in the main read-out, with a control signal flat, not every such curve was filed as active). The note with it: Potency: luciferase luminescence; viability change: measured here: cytotoxicity max response. In short, it runs like this: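 In this counterscreened reporter format, each well gives two signals: CellTiter-Fluor fluorescence for cytotoxicity and ARE-luciferase luminescence for Nrf2 function. A549 ARE_Fluc cells in 5% FBS OPTI-MEM were exposed to compound titrations for 18-24 h.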

Sequence of ATPase family AAA domain-containing protein 5 (Homo sapiens) (Q96QE3 whole entry, looked up, the tested form may be a part): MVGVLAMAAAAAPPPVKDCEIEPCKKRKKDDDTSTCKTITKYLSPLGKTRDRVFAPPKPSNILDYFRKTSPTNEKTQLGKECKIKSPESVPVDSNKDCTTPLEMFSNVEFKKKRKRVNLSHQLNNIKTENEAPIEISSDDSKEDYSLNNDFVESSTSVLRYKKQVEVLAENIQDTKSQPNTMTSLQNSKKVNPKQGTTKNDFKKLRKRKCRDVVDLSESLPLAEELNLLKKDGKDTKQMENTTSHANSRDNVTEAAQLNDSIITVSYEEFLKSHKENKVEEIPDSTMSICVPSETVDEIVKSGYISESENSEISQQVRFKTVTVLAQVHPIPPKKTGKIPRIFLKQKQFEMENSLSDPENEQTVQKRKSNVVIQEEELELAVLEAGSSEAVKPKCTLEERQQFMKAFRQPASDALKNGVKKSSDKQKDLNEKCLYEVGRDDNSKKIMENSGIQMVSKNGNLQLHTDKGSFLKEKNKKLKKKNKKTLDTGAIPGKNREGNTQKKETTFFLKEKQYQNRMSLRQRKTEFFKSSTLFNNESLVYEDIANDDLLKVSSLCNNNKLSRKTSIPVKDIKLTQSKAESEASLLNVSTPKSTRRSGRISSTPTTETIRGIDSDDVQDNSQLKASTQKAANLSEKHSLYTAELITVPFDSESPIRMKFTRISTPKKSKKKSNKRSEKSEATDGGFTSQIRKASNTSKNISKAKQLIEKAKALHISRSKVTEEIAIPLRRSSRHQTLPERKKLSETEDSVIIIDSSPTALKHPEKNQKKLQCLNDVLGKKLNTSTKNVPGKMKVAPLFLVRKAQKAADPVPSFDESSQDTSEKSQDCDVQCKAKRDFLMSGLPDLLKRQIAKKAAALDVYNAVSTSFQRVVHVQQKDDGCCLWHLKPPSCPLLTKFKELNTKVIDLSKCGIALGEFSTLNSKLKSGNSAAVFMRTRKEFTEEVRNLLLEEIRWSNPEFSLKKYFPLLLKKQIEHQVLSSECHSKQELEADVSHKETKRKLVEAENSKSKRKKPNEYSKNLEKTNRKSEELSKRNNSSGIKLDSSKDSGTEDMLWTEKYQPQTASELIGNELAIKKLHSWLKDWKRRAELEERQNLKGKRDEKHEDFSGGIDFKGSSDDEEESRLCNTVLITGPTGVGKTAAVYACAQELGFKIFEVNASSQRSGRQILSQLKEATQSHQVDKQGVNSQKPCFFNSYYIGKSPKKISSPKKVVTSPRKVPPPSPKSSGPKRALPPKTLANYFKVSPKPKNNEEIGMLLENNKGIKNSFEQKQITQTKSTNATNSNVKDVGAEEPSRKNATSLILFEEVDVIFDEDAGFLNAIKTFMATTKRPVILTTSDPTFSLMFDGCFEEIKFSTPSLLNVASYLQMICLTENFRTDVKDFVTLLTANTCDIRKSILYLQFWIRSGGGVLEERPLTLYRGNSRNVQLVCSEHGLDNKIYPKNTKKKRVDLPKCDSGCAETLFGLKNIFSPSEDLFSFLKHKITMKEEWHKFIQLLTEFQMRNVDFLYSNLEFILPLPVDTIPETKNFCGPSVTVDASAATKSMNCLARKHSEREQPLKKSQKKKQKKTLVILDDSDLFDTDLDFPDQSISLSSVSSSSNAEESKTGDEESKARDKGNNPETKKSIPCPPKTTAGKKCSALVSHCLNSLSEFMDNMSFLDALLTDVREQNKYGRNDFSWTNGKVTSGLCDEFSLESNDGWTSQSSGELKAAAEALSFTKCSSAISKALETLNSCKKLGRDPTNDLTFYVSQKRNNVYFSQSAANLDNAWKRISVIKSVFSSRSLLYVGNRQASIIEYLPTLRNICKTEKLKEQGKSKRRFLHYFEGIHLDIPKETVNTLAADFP
Sequence of Phosphoglycerate kinase, glycosomal (Trypanosoma brucei brucei) (P07378 whole entry, looked up): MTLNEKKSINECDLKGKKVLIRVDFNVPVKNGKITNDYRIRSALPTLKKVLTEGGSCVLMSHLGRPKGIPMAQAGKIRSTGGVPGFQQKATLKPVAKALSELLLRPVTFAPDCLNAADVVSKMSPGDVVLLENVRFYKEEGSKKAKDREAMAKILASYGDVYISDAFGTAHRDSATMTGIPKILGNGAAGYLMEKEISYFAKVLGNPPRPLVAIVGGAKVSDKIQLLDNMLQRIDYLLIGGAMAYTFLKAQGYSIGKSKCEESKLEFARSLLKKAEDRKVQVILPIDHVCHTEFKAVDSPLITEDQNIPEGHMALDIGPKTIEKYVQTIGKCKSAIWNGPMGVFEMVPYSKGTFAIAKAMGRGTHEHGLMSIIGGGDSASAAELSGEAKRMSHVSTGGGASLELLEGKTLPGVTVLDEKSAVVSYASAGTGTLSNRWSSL
Sequence of Galactokinase (Homo sapiens) (P51570 whole entry, looked up): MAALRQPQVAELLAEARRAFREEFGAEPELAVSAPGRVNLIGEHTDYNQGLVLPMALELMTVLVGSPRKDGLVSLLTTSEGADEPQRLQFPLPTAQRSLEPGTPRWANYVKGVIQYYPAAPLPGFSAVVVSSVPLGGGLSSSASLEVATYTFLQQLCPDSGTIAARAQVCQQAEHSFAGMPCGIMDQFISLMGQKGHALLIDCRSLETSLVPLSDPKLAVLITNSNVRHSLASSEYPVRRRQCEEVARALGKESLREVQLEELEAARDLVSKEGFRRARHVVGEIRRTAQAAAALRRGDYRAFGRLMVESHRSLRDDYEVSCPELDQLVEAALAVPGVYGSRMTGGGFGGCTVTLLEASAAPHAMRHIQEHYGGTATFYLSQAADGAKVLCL
Sequence of Peptidyl-prolyl cis-trans isomerase NIMA-interacting 1 (Homo sapiens) (Q13526 whole entry, looked up): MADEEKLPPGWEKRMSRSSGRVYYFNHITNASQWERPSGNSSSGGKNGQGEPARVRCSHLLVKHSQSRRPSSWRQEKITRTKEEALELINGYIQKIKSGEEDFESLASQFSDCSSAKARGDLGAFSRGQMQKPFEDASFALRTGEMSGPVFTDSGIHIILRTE
Sequence of phosphoglycerate mutase (Leishmania major) (Q4Q090 1-553): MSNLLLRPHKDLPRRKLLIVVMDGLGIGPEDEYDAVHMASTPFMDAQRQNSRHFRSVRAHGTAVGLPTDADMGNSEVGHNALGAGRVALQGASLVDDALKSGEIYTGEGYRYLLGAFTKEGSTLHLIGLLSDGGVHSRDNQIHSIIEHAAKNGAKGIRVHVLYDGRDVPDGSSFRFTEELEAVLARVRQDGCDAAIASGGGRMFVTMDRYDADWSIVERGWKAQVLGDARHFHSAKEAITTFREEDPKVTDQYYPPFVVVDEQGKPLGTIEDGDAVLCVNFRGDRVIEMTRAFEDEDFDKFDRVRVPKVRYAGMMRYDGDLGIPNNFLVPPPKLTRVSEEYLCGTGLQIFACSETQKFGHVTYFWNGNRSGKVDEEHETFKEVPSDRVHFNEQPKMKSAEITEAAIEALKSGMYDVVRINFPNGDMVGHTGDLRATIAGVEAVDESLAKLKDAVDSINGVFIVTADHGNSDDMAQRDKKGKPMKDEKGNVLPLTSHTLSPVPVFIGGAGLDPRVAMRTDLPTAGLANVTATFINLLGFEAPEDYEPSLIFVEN
Sequence of Thyrotropin-releasing hormone receptor (Homo sapiens) (P34981 whole entry, looked up): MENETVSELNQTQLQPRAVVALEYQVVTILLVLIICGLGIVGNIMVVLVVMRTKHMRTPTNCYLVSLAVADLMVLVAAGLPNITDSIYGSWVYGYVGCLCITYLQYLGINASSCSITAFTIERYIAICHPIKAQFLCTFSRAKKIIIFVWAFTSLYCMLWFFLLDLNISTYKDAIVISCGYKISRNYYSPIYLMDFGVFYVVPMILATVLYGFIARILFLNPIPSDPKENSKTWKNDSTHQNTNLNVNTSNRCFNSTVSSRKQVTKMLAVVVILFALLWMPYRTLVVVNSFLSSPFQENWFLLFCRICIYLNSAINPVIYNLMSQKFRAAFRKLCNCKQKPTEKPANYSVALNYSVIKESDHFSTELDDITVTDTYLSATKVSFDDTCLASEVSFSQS

Consider `NCCCC(N)(C(=O)O)C(F)F` (stereo not given), for which the Potency entry in [1] and in [2] was “inactive” in each case. For the same compound, the activation in [3] was 0.938% (inactive). Further, the compound was called inactive in assay [4], in assay [5], in assay [6], in assay [7], in assay [8] and in assay [9].

As to `O=c1n(CCCN2CCN(c3cccc(Cl)c3)CC2)nc2ccccn12`, the Potency result in assay [1], in assay [2] and in [10] was “inactive” in each case. The viability change in [10] was -3.91%. In addition, the compound was classed as inactive in [4], in assay [5], in [6], in assay [7], in [8] and in assay [9].

Turning to `Oc1ccc(C2CNCCc3c2cc(O)c(O)c3Cl)cc1` (stereo not given), the Potency result in assay [1], in assay [2] and in [10] was “inactive” each time. Moreover, the viability change in assay [10] amounted to 0.62%. Besides, the call in assay [4], in assay [5], in assay [6], in assay [7], in assay [8] and in assay [9] was inactive.

Turning to `O=C1CCc2cc(OCCCCc3nnnn3C3CCCCC3)ccc2N1`, the Potency entry in assay [1] and in assay [2] was “inactive” each time. The activation in assay [3] was 3.38% (inactive). In addition, the outcome in assay [4], in [5], in assay [6], in assay [7], in assay [8] and in assay [9] was inactive.

For the compound `Nc1ccc(S(=O)(=O)Nc2ccnn2-c2ccccc2)cc1`, the Potency result in [1], in assay [2] and in assay [10] was “inactive” throughout. In assay [3], the activation was 1.12% (inactive). In addition, in [10], the viability change is -5.45%. Also, the compound was classed as inactive in assay [4], in [5], in assay [6], in [7], in assay [8] and in [9].

Take `Cn1cnc([N+](=O)[O-])c1Sc1ncnc2nc[nH]c12`: the Potency result in [1], in assay [2] and in [10] was “inactive” each time. The activation in assay [3] was 0.875% (inactive). In assay [10], the viability change was -10.4%. Further, the compound was called inactive in assay [4], in [5], in assay [6], in assay [7], in assay [8] and in [9].

On to `O=NN(CCCl)C(=O)NCCCl`, for which the Potency result in assay [1], in assay [2] and in [10] was “inactive” throughout. In addition, the activation in [3] was 0.438% (inactive). For the same compound, in [10], the viability change was -0.612%. Moreover, the outcome in assay [4], in [5], in [6], in assay [7], in assay [8] and in [9] was inactive.

As for `N[C@@H]1CONC1=O`, the Potency result in assay [1], in [2] and in assay [10] was “inactive” each time. For the same compound, the viability change in assay [10] amounted to 10.9%. Also, the outcome in [4], in assay [5], in assay [6], in assay [7], in assay [8] and in assay [9] was inactive.

Turning to `Cc1ccccc1C(OCCN(C)C)c1ccccc1` (stereo not given), the Potency result in [1], in assay [2] and in assay [10] was “inactive” each time. Moreover, the activation in assay [3] was 0.625% (inactive). The viability change in assay [10] turned out to be 7.3%. The outcome in assay [4], in assay [5], in assay [6], in assay [7], in assay [8] and in assay [9] was inactive.

As to `C1COC(NC(C2CC2)C2CC2)=N1`, the Potency entry in assay [1], in assay [2] and in assay [10] was “inactive” in each case. Besides, the activation in assay [3] is -0.312% (inactive). The viability change in [10] is -3.72%. Further, the compound was called inactive in assay [4], in [5], in assay [6], in [7], in assay [8] and in [9].

Consider `c1ccc([C@H]2CN3CCSC3=N2)cc1`, for which the Potency result in assay [1], in assay [2] and in [10] was “inactive” in each case. Also, the activation in [3] is 0.875% (inactive). The viability change in [10] was -0.324%. In addition, the call in assay [4], in [5], in [6], in [7], in assay [8] and in [9] was inactive.

On to `CCC(C)N(C)C(=O)c1cc2ccccc2c(-c2ccccc2Cl)n1` (stereo not given), for which the Potency result in assay [1], in assay [2] and in [10] was “inactive” each time. The activation in assay [3] was -6.5% (inactive). Also, the viability change in assay [10] was -9.44%. Besides, the result in assay [4], in assay [5], in assay [6], in assay [7], in assay [8] and in [9] was inactive.

On to `NCCc1ccc(O)c(O)c1`, for which the Potency entry in assay [1], in assay [2] and in assay [10] was “inactive” in each case. In addition, in assay [3], the activation was 1% (inactive). Also, the viability change in assay [10] was determined as 1.72%. Besides, the call in assay [4], in [5], in assay [6], in assay [7] and in [8] was inactive.
